Source: the supplement of paper PMC10849652
Targets with a hit are over-represented here; the source holds about 8,800 in all. About 0.5% of all pairs of compound and target were hits.

Each target was assayed with C1=CC(=CC=C1C2=NC3=C(N2)C=C(C=C3)C(=O)N)OC4=CC=C(C=C4)Cl (assay: log2 fold change, soluble protein after heating vs DMSO (PISA); higher = thermal stabilisation; K562 lysate, 10 uM; active = over 0.2 and 3.5 SD of the protein, either way, in both replicates (recomputed)).
Method in brief: (§1)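 Following dounce homogenisation of K562 pellets in PBS pH 7.4 with 1 mM MgCl2, crude extract at 1 mg/mL protein was incubated for 30 min with 10 μM compound. Aliquots were then heated for 3 min over 48°C-58°C and pooled, NP-40 was added to 0.5% at 4°C, and soluble protein was recovered as the supernatant at 21,000xg for 90 min. Channel-sum-equalised TMTpro 16plex LC-MS/MS quantified this protein. Each value, from duplicates, is a log-two fold change in thermal stability relative to solvent controls.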

Chain of UniProt Q3L8U1 (Q3L8U1 whole entry, looked up): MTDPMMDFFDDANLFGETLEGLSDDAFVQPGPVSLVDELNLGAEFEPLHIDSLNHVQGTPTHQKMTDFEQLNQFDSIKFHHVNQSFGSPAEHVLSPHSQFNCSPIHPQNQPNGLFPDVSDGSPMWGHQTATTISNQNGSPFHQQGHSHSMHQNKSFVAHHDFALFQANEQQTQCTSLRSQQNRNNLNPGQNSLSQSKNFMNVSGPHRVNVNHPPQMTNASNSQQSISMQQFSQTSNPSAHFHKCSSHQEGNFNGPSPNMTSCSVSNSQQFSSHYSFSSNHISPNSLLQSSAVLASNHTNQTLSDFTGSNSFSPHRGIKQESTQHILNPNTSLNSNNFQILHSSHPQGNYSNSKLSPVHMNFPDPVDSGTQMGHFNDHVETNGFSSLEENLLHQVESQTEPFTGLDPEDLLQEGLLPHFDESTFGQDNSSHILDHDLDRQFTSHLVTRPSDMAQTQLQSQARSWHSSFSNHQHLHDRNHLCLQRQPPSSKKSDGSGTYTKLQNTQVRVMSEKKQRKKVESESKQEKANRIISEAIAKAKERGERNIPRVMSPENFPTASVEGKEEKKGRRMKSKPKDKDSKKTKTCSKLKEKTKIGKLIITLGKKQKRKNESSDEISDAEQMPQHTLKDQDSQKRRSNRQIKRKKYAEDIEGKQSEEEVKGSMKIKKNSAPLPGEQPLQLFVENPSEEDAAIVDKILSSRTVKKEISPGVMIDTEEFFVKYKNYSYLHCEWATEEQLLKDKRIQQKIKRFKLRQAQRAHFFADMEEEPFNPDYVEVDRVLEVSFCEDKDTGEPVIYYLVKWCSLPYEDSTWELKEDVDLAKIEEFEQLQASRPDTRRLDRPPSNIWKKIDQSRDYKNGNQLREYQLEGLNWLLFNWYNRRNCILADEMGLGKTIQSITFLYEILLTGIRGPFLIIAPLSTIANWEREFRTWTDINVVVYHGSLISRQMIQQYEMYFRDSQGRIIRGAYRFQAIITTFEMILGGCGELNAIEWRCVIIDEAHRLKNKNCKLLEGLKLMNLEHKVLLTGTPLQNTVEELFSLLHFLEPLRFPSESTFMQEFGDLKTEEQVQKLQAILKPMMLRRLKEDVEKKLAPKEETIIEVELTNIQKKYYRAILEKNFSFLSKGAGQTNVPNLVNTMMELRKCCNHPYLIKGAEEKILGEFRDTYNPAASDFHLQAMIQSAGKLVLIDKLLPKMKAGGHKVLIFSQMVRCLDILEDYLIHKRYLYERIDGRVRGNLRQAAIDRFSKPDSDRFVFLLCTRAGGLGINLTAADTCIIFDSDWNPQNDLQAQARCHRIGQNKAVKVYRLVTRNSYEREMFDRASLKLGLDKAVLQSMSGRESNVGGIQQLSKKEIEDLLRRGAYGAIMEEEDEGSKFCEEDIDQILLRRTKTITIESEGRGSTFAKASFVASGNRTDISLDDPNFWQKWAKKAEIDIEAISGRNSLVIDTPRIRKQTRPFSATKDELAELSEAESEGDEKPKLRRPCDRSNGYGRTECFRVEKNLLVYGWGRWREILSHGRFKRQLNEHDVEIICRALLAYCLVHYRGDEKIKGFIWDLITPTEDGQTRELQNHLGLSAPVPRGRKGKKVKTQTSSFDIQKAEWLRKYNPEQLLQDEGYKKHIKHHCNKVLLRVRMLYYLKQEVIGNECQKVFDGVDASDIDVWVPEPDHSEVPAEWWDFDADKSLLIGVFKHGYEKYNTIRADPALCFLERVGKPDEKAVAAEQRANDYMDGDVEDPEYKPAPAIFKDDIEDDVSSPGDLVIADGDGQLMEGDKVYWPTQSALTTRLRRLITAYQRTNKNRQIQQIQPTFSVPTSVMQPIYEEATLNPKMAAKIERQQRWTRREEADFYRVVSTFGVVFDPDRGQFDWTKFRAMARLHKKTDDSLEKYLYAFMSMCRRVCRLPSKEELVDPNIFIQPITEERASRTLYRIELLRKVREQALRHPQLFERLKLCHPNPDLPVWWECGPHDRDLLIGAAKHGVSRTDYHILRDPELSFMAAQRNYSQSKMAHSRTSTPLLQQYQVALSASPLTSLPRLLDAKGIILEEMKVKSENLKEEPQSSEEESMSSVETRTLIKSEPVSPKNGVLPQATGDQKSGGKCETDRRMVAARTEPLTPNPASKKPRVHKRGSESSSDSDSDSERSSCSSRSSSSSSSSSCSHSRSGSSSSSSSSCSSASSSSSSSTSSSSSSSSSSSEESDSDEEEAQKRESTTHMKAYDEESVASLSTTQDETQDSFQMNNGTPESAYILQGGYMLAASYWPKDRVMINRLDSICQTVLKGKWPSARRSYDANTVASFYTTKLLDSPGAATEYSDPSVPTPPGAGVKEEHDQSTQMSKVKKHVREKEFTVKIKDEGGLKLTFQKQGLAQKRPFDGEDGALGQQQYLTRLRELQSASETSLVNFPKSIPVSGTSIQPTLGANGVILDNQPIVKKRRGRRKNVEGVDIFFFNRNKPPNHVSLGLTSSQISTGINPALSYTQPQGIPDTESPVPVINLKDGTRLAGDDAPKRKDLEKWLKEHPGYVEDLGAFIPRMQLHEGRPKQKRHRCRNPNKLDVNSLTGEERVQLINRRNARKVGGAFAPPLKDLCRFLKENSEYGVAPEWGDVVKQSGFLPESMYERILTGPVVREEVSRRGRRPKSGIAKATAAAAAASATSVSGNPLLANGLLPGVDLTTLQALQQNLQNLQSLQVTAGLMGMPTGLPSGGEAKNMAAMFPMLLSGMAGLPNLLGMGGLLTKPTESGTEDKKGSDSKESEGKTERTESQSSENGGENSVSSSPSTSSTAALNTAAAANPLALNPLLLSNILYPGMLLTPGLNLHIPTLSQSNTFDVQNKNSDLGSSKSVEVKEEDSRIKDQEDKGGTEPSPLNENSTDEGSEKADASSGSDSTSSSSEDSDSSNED
Chain of UniProt P25440 (P25440 whole entry, looked up): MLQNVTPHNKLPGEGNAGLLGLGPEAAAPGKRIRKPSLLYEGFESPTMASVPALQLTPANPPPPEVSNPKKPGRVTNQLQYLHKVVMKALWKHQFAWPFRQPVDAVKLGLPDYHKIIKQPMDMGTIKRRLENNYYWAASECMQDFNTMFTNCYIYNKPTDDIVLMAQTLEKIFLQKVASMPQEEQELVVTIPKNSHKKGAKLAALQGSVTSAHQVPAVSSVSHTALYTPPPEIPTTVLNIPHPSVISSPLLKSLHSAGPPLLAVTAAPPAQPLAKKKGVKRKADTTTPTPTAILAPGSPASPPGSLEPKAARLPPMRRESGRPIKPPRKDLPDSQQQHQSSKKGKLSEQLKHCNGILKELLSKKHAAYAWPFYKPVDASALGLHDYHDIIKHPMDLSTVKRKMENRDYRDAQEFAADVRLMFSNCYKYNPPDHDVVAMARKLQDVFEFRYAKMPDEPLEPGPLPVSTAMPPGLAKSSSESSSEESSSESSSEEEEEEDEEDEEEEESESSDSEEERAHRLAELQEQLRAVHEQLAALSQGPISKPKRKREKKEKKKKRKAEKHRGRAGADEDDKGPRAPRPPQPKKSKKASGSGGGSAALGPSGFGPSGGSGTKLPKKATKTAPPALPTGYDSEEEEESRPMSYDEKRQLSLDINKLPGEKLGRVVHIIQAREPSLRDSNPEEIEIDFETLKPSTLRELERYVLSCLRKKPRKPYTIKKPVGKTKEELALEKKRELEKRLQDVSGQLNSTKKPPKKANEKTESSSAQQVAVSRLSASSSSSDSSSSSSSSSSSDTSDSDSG
Chain of UniProt Q6ZU80 (Q6ZU80 whole entry, looked up): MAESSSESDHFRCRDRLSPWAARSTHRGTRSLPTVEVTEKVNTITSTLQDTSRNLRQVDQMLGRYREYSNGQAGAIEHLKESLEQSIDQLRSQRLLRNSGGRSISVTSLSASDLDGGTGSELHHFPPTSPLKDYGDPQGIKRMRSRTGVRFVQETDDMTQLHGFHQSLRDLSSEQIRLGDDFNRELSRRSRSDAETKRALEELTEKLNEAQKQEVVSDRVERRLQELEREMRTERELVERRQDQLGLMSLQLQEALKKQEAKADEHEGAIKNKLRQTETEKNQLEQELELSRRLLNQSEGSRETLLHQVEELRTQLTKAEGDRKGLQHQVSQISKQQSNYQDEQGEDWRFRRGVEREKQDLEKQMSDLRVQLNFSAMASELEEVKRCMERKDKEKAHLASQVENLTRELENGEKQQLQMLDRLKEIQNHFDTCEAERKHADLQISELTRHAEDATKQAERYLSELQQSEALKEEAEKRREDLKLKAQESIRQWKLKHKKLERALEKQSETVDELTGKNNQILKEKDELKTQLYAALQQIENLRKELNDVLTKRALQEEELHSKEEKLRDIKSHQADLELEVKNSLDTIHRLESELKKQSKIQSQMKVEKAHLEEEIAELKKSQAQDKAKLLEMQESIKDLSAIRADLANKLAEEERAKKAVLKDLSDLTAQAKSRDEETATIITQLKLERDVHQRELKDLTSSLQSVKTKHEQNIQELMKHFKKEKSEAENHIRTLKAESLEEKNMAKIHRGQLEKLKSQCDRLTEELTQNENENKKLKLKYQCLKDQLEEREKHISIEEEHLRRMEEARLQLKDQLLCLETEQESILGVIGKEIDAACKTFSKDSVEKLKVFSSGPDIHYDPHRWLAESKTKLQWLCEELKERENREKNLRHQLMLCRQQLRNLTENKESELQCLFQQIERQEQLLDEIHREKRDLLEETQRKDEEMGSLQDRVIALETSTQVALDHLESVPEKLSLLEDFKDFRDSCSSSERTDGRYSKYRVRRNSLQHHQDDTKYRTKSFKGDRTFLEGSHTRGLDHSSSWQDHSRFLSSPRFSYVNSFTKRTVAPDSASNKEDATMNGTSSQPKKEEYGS
Chain of UniProt Q7Z4R8 (Q7Z4R8 whole entry, looked up): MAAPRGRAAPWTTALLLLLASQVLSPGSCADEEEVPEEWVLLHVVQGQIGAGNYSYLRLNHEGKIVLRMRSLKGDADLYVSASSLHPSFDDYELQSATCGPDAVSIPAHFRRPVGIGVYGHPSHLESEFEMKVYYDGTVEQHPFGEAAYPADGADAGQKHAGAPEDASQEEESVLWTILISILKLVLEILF
Chain of UniProt Q9BUK0 (Q9BUK0 whole entry, looked up): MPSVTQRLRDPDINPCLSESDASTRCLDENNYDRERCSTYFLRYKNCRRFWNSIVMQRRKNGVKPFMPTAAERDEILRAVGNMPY

log2 fold change, inactive:
CDK2 (UniProt P24941) 0.051
BAHCC1 (UniProt Q9P281) 0.076
CASP7 isoform 3 (UniProt P55210) 0.008
BRD2 isoform 2 (UniProt P25440) 0.02
C15orf39 (UniProt Q6ZRI6) 0.026
CHD9 (UniProt Q3L8U1) -0.167
CCND3 (UniProt P30281) 0.064
C9orf72 (UniProt Q96LT7) 0.056
C6orf120 (UniProt Q7Z4R8) -0.014
C8orf88 (UniProt P0DMB2) -0.185
CAPNS1 (UniProt K7ES78) 0.019
BICRA (UniProt Q9NZM4) 0.231
CDK11A (UniProt Q9UQ88) -0.128
CDC25A (UniProt P30304) 0.085
BUD13 (UniProt Q9BRD0) -0.02
CAD (UniProt H7BZB3) -0.28
BNIP3 (UniProt Q12983) 0.036
CEP57L1 (UniProt Q8IYX8) 0.118
CCDC130 (UniProt P13994) 0.28
CEP295 isoform 3 (UniProt Q9C0D2) -0.02
B3GALT6 (UniProt Q96L58) -0.04

Each target was assayed with C1=CC2=C(C=CC(=C2)/C=C\3/C(=O)NC(=NCC4=CC=CS4)S3)N=C1 in the same assay as above.
Method in brief: as §1

log2 fold change, inactive:
BAHCC1 (UniProt Q9P281) -0.126
BRD2 isoform 2 (UniProt P25440) 0.036
CHD9 (UniProt Q3L8U1) 0.191
CEP128 (UniProt Q6ZU80) 0
CHCHD7 isoform 4 (UniProt Q9BUK0) 0.048
CAPNS1 (UniProt K7ES78) -0.275
CENPV (UniProt Q7Z7K6) 0.013
CAD (UniProt H7BZB3) -0.069
BRAF, A0A2R8Y8E0 0.001
CDKL5 (UniProt O76039) -0.08
CANX (UniProt D6RHJ3) 0.031
